According to the supplement of paper PMC9135407:
Where a name gives a salt, the structure may show the parent alone.

These compounds were tested on primary human hepatic stellate cells (donor 1) (assay: PSMB2 reference mRNA level vs DMSO (fold); higher = more PSMB2 expression). Conditions: 48 h.
Experimental: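 Secondary qRT-PCR screen in primary human HSCs (donor 1), 384-well plates, with compounds dispensed in quadruplicate and incubated for 48 h. Cells-to-CT lysates were used for multiplexed TaqMan qPCR of ACTA2 or COL1A1 with PSMB2 as reference. Fold changes versus DMSO come from a linear model (Ct_gene ~ Ct_PSMB2 + plate + chemical). A hit is defined as COL1A1 and ACTA2 FC <0.5 (FDR <0.05) with PSMB2 between 0.2 and 2.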

Structure (SMILES) | PSMB2 reference mRNA level
C[C@@H]1CN(CCCn2c3ccccc3c3ccccc32)C[C@H](C)N1 [Rimcazole dihydrochloride] (33.3333 µM) | 0.0107
Clc1ccc(C2(c3ccc(-c4cn[nH]c4)cc3)CCNCC2)cc1 (33.3333 µM) | 0.745
CNCCC(Oc1ccc(C(F)(F)F)cc1)c1ccccc1 (stereo not given) [Fluoxetine hydrochloride] (33.3333 µM) | 0.204
COC(=O)C[C@](O)(CCCC(C)(C)O)C(=O)O[C@@H]1C(OC)=C[C@]23CCCN2CCc2cc4c(cc2[C@H]13)OCO4 [Homoharringtonine] (33.3333 µM) | 0.38
OCCN1CCN(CCCN2c3ccccc3Sc3ccc(C(F)(F)F)cc32)CC1 (33.3333 µM) | 0.145
O=C1Nc2ccccc2/C1=C1/Nc2ccccc2C1=O [Indirubin] (63.5333 µM) | 1.03
CN1CCN2c3ccccc3Cc3ccccc3C2C1 (stereo not given) [Mianserin hcl] (25.2333 µM) | 1.26
O=C(Nc1ncc(SCCN2CCCC2)s1)[C@]1(c2ccc(S(=O)(=O)C3CC3)cc2)C[C@H]1C1CCCCC1 (11.1 µM) | 0.35
COC(=O)N[C@H](C(=O)N1CCC[C@H]1c1ncc(-c2ccc(-c3ccc(-c4cnc([C@@H]5CCCN5C(=O)[C@@H](NC(=O)OC)C(C)C)[nH]4)cc3)cc2)[nH]1)C(C)C (33.3333 µM) | 3.28
C[C@@H](Oc1cc(-c2cnn(C3CCNCC3)c2)cnc1N)c1c(Cl)ccc(F)c1Cl (11.1 µM) | 0.805
CN(C)C/C=C(/c1ccc(Br)cc1)c1cccnc1 [Zimelidine dihydrochloride] (11.1 µM) | 0.28
Cc1nc(Nc2ncc(C(=O)Nc3c(C)cccc3Cl)s2)cc(N2CCN(CCO)CC2)n1 (33.3333 µM) | 1.6
CCCCCCCCc1ccc(CCC(N)(CO)CO)cc1 [Fingolimod (FTY720) HCl] (11.1 µM) | 3.91
CC(C)(C)c1cc(NC(=O)Nc2ccc(-c3cn4c(n3)sc3cc(OCCN5CCOCC5)ccc34)cc2)no1 [Quizartinib  (AC220)] (11.1 µM) | 2.12
CNc1nccc(-c2cccnc2Oc2cc(C(=O)Nc3cccc(C(F)(F)F)c3)ccc2C)n1 (33.3333 µM) | 0.887
CCN(CC)CCNC(=O)c1c(C)[nH]c(/C=C2\C(=O)Nc3ccc(F)cc32)c1C (6.66667 µM) | 2.81
COc1cc2ncn(-c3cc(OCc4ccccc4C(F)(F)F)c(C(N)=O)s3)c2cc1OC (33.3333 µM) | 1.6
CN1CCC(Nc2ncc3ncnc(Nc4ccc(F)c(Cl)c4)c3n2)CC1 [BIBX 1382 dihydrochloride] (33.3333 µM) | 0.0502
[O-][S+](c1ccccc1)c1ccc2nnnn2n1 (stereo not given) (33.3333 µM) | 0.000399
O=C(c1ccc(/C=C/c2n[nH]c3ccccc23)cc1)N1CCNCC1 (33.3333 µM) | 0.0479

Structure (SMILES) | PSMB2 reference mRNA level
CCC/C=C\C=C/C(=O)N[C@@H](CC(N)=O)C(=O)NC(CC(N)=O)C(=O)N[C@@H](C(=O)N[C@H](CCCN)C(=O)N[C@@H](C(=O)N[C@@H](C(=O)N[C@@H](C(=O)N[C@H](C(=O)N[C@@H](Cc1ccccc1)C(=O)N[C@H](CCCN)C(=O)NC(C(=O)N[C@H](C(=O)NC(C(=O)NCC(=O)N[C@@H](CC(C)C)C(=O)N[C@H](C)C(=O)NC(C(=O)O)C1CCC(O)C(Cl)C1)C1CCC(O)CC1)[C@H](C)O)C1CCC(O)CC1)[C@H](C)O)C1CCC(O)CC1)C1CCC(O)CC1)[C@H](C)O)C1CCC(O)CC1 (stereo not given in full) (33.3333 µM) | 0.369
NC1(c2ccc(-c3nc4ccn5c(=O)[nH]nc5c4cc3-c3ccccc3)cc2)CCC1 (11.1 µM) | 3.72
CCCCc1oc2ccccc2c1C(=O)c1cc(I)c(OCCN(CC)CC)c(I)c1 (33.3333 µM) | 0.537
Cc1cc(C(=O)Nc2cc(Nc3ccc4c(/C=C/c5ccccn5)n[nH]c4c3)ccc2F)n(C)n1 (33.3333 µM) | 0.985
O=C1NC(=O)/C(=C/c2ccc(-c3ccc(F)cc3O)o2)S1 (33.3333 µM) | 3.41
c1cc(OCCN2CCCCC2)cc(-c2n[nH]c3ccc(-c4nnc[nH]4)cc23)c1 (33.3333 µM) | 0.677
CC(/C=C/C(=O)NO)=C\[C@@H](C)C(=O)c1ccc(N(C)C)cc1 [Trichostatin A] (3.33333 µM) | 1.36
CN1CCC(NC(=O)c2cc(-c3c(O)cc(O)cc3Oc3ccc([N+](=O)[O-])cc3)on2)CC1 (33.3333 µM) | 0.306
CN(C)CCCCC(=O)Nc1ccc(NC(=S)NC(=O)c2ccc(C(C)(C)C)cc2)cc1 [Tenovin-6] (33.3333 µM) | 0.000996
C#CC1(O)CC[C@H]2[C@@H]3CCC4=CC(=O)CC[C@@H]4[C@H]3CC[C@@]21CC (stereo not given in full) [Norgestrel] (21.3333 µM) | 1.14
COc1ccccc1OCCNCC(O)COc1cccc2[nH]c3ccccc3c12 (stereo not given) [Carvedilol] (33.3333 µM) | 2.15
CN(C)CCC(c1ccc(Br)cc1)c1ccccn1 (stereo not given) [Brompheniramine maleate] (33.3333 µM) | 1.3
O=C(O[C@H]1CN2CCC1CC2)N1CCc2ccccc2[C@@H]1c1ccccc1 [Solifenacin succinate] (33.3333 µM) | 0.935
CCNC(=O)c1noc(-c2cc(C(C)C)c(O)cc2O)c1-c1ccc(CN2CCOCC2)cc1 (11.1 µM) | 1.72
CN(C)Cc1c(C(=O)NCCOc2ccc(C(=O)NO)cc2)oc2ccccc12 (33.3333 µM) | 0.5
Cc1ccc2c(c1)c1c3n2CCNC3CCC1 (stereo not given) [Pirlindole mesylate] (20.6667 µM) | 0.807
CNCc1ccc(-c2cc(-c3nc(-c4ccc(S(=O)(=O)C(C)C)cc4)cnc3N)on2)cc1 (11.1 µM) | 0.118
N=C(N)SCCc1ccc(OCc2ccc([N+](=O)[O-])cc2)cc1 [KB-R7943 mesylate] (33.3333 µM) | 0.61
CN1CCC(CNc2ccc3ncc(-c4cccc(OC(F)(F)F)c4)n3n2)CC1 (6.66667 µM) | 0.712
CCc1cc2c(cc1CC)CC(NC[C@H](O)c1ccc(O)c3[nH]c(=O)ccc13)C2 [Indacaterol Maleate] (33.3333 µM) | 0.728
